One experiment deals with CLEC9A. The experiment can be described thus: pooled miR-30 sensor sort-seq; sequence = guide strand. To be noted: shRNA.
Regarding TTCTCTTGACTGGTGTGCCAAA, the sensor-assay potency score (higher = more potent) was -1.18.

Sequence ATAGTAACAACTTTCTCTGTTC returned a sensor-assay potency score (higher = more potent) of -0.226.

As to TTAATCTTCCTCAAGCTGCCAG, the sensor-assay potency score (higher = more potent) was 0.401.

In turn, TTAAACAATTCTCTTGACTGGT gave a sensor-assay potency score (higher = more potent) of -0.125.

TAAACAATTCTCTTGACTGGTG came in with a sensor-assay potency score (higher = more potent) of -0.135.

In turn, TTTGTAGCAGCGTGGAACCTTC came in with a sensor-assay potency score (higher = more potent) of -0.937.

The sequence TCACAAGACAGCATGCTCCTGA registered a sensor-assay potency score (higher = more potent) of 0.87.

In the next experiment the target is CLN3. The experiment is described as above. Conditions: shRNA.
CAGAGTTGCAGTCAAATCGTGA gave a sensor-assay potency score (higher = more potent) of -1.16.

In turn, TACAGCATCTGGTACCAGCGGT came in with a sensor-assay potency score (higher = more potent) of -0.527.

Consider AAGACCACACCACACAGGCTGG, for which the sensor-assay potency score (higher = more potent) was -1.35.

AAATCGTGATGAGCTGTTGTGG had a sensor-assay potency score (higher = more potent) of -0.817.

Take TGACTCAGGGAAGTGTTCCAGA: the sensor-assay potency score (higher = more potent) was -0.693.

Turning to AAGTAAACTACGACCAAGGGAA, the sensor-assay potency score (higher = more potent) was -0.0602.

On to TTGTGGAAGGTGTTCACGTAGG, for which the sensor-assay potency score (higher = more potent) is -0.371.

The sequence TCTGCCAGCAGGAACACCAGGT yielded a sensor-assay potency score (higher = more potent) of 0.0628.

Regarding GTGAGCAACAAGAAATAGCTGG, the sensor-assay potency score (higher = more potent) was -0.754.

With AACAATTTGATGACGAGTGTGG, the sensor-assay potency score (higher = more potent) was found to be 0.272.

TCAAATCGTGATGAGCTGTTGT had a sensor-assay potency score (higher = more potent) of 0.182.

Sequence AACACTGTCCACCTTTCCCGAA showed a sensor-assay potency score (higher = more potent) of -1.44.

Turning to TGAGCAACAAGAAATAGCTGGC, the sensor-assay potency score (higher = more potent) is 0.625.

As for TCGTGATGAGCTGTTGTGGGGG, the sensor-assay potency score (higher = more potent) was -0.528.

In turn, ATCGTGATGAGCTGTTGTGGGG came in with a sensor-assay potency score (higher = more potent) of -0.665.

Regarding AATCCCACTGACGAGAACCCGG, the sensor-assay potency score (higher = more potent) is -0.766.

TTGAACACTGTCCACCTTTCCC displayed a sensor-assay potency score (higher = more potent) of -0.845.

Take TAGAGACAGAGTTGCAGTCAAA: the sensor-assay potency score (higher = more potent) was -1.26.

In the case of TTGCAGTCAAATCGTGATGAGC, the sensor-assay potency score (higher = more potent) was -1.19.

With TGGTCCAACAGAGGGAGCCGGG, the sensor-assay potency score (higher = more potent) is -1.78.

For the sequence TTGTGGCTAAGGATGTCGTGGG, the sensor-assay potency score (higher = more potent) is -0.303.

With TGGTACAGCATCTGGTACCAGC, the sensor-assay potency score (higher = more potent) is -1.94.

For the sequence TTTCCCGATGTCCTCTTGTGGC, the sensor-assay potency score (higher = more potent) is -1.44.

For the sequence AATCGTGATGAGCTGTTGTGGG, the sensor-assay potency score (higher = more potent) is -0.0059.

The values are drawn from the OligoGym collection.
Note: reference of the scale not given here.
